This note sets out measurements from PubChem BioAssay (EPA / NIEHS).

The source made the active and inactive calls. The calls were made as follows: active = hit-call score of the fitted dose curve at least 0.9, where 1 is the maximum; inactive = score below 0.9.

Assay [1] concerns the target Transcription factor E2F1 (Homo sapiens) (UniProt Q01094). Nature of the assay: ATG_E2F_CIS: Attagene CIS-FACTORIAL HepG2 Assay for human E2F Transcription Factor 1 (AID 2282935). Conditions: HepG2 Attagene cis-reporter, E2F reporter RNA transcripts; actives raise or lower the signal. The method, boiled down: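 First, HepG2 cells were transfected with reporter transcription units. Next, they were dosed for 24 h. Then RNA was isolated, converted to cDNA, PCR-amplified, FAM-labeled, HpaI-digested and analyzed by capillary electrophoresis.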

Assay [2] is described as follows: ATG_E_Box_CIS: Attagene CIS-FACTORIAL HepG2 Assay for human Enhancer Box (E-box) (AID 2282936). Conditions: HepG2 E-box cis-reporter transcription, actives raise or lower the signal. The method in brief: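 Endogenous transcription factor activity was sensed in human HepG2 liver cells through transfected cis-promoter reporter units. After 24 h of dosing, total RNA was reverse-transcribed and reporter cDNA resolved by capillary electrophoresis.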

Assay [3] is described as follows: ATG_M_61_CIS: Attagene CIS-FACTORIAL HepG2 Assay for M61 Transcription Factor (Internal Marker) (AID 2282937). Conditions: HepG2 Attagene CIS-FACTORIAL M61 internal marker reporter; actives raise or lower the signal. The method, boiled down: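 Endogenous transcription factor activity in HepG2 is read through transiently transfected cis-element reporter units. After 24 h dosing, RNA undergoes reverse transcription, PCR and primer extension with 6-FAM before capillary electrophoresis; DMSO-referenced bidirectional fit.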

A short description of assay [4]: ATG_EGR_CIS: Attagene CIS-FACTORIAL HepG2 Assay for human Early Growth Response 1 (EGR1) (AID 2282938). The following applies: HepG2 Attagene CIS-FACTORIAL EGR reporter mRNA; actives raise or lower the signal. The method in brief:
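Activity is taken as induction or loss of reporter mRNA versus DMSO, fitted bidirectionally. Transcripts from cis-regulated reporter units in transiently transfected HepG2 were measured after 24 h by RT-PCR with capillary electrophoresis.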

A short description of assay [5]: ATG_M_19_CIS: Attagene CIS-FACTORIAL HepG2 Assay for M19 Transcription Factor (Internal Marker) (AID 2282939). Conditions: HepG2 Attagene CIS-FACTORIAL M19 internal marker reporter; actives raise or lower the signal. The method, boiled down:
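Internal marker readout, fitted in both directions against DMSO, from HepG2 cells carrying transfected cis-element reporter constructs; RT-PCR and capillary electrophoresis of reporter mRNA after 24 h exposure.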

Assay [6] is described as follows: ATG_ERE_CIS: Attagene CIS-FACTORIAL HepG2 Assay for Estrogen Response Element (ERE) (AID 2282940). The following applies: HepG2 ERE cis-reporter, Attagene RNA transcript; actives raise or lower the signal. The method, boiled down:
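After 24 h compound treatment, RNA from transfected HepG2 cells was reverse-transcribed, reporter cDNA PCR-amplified, FAM-labelled, HpaI-cut and resolved by capillary electrophoresis. ERE-driven cis reporter transcripts reflect endogenous factors; gain or loss scored against DMSO.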

Assay [7] in a line: ATG_Ets_CIS: Attagene CIS-FACTORIAL HepG2 Assay for human Erythroblast Transformation Specific (ETS) (AID 2282941). The following applies: HepG2 ETS cis-reporter transcription, actives raise or lower the signal. The method, boiled down: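 Multiplexed reporter transcript profiling: HepG2, 24 h treatment, total RNA to cDNA, PCR, 6-FAM labelling, HpaI cut, capillary electrophoresis. Gain- or loss-of-signal fitted against DMSO.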

Assay [8] deals with Hepatocyte nuclear factor 3-beta (Homo sapiens) (UniProt Q9Y261). Nature of the assay: ATG_FoxA2_CIS: Attagene CIS-FACTORIAL HepG2 Assay for human Forkhead box A2 (FOXA2) (AID 2282942). The following applies: HepG2 cis-reporter transcription factor activity, 24 h; actives raise or lower the signal. The method, boiled down:
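Reporter transcript induction is measured by fluorescence after capillary electrophoresis of RT-PCR products from HepG2 cells exposed 24 h. Cis-regulated reporter units report endogenous factor activity; curves fitted both directions against DMSO.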

Assay [9] is described as follows: ATG_FoxO_CIS: Attagene CIS-FACTORIAL HepG2 Assay for human Forkhead box O (FoxO) (AID 2282943). The following applies: HepG2 Attagene cis-reporter, FoxO element, mRNA; actives raise or lower the signal. The method, boiled down:
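Values reflect reporter mRNA induction or loss in HepG2 cells 24 h post-dosing, fitted bidirectionally with DMSO as negative control and baseline. Detection used RT-PCR and fluorescence capillary electrophoresis.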

The nature of assay [10]: ATG_GATA_CIS: Attagene CIS-FACTORIAL HepG2 Assay for human GATA Binding Protein (AID 2282944). Conditions: HepG2 GATA cis-element reporter, Attagene multiplex mRNA; actives raise or lower the signal. The method in brief: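 Reporter transcripts from a GATA cis-regulated unit, among multiplexed reporters in transfected HepG2 cells, were measured by RT-PCR with capillary electrophoresis after 24 h dosing. Induction or loss scored relative to DMSO.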

Assay [11] can be described thus: ATG_GLI_CIS: Attagene CIS-FACTORIAL HepG2 Assay for human Zinc Finger Protein GLI1 (AID 2282945). Conditions: HepG2, Attagene cis-factorial reporter mRNA, GLI element; actives raise or lower the signal. The method in brief:
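HepG2 cells transiently transfected with cis-promoter multiplexed reporter units report endogenous transcription factor activity. After 24 h chemical exposure, reporter mRNA was quantified by RT-PCR, 6-FAM labelling, HpaI digestion and capillary electrophoresis, with bidirectional fitting against DMSO.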

The target in assay [12] is Bile acid receptor (Homo sapiens) (UniProt Q96RI1). Nature of the assay: ATG_IR1_CIS: Attagene CIS-FACTORIAL HepG2 Assay for human Nuclear Receptor Subfamily 1 Group H Member 4 (NR1H4), IR1 submotif (AID 2282946). The following applies: IR1 reporter transcription, actives raise or lower the signal. The method, boiled down: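 Readout: reporter transcript levels by RT-PCR with fluorescent capillary electrophoresis, from HepG2 cells transiently transfected with multiplexed cis-regulated reporters and dosed 24 h. Gain- or loss-of-signal fitted versus DMSO negative control.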

The nature of assay [13]: ATG_GRE_CIS: Attagene CIS-FACTORIAL HepG2 Assay for human Glucocorticoid Response Elements (GRE) (AID 2282947). Conditions: HepG2 GRE cis-reporter, Attagene multiplex mRNA; actives raise or lower the signal. The method in brief:
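Cells (HepG2) bearing transfected cis-promoter reporter transcription units were treated with chemical for 24 hours. Reporter mRNA was measured via RT-PCR with capillary electrophoresis, and activity was fitted in both directions relative to DMSO.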

Assay [14] can be described thus: ATG_ISRE_CIS: Attagene CIS-FACTORIAL HepG2 Assay for human Interferon Regulatory Factor 1 (IRF1) binding to an Interferon-Stimulated Response Element (ISRE) (AID 2282948). Conditions: HepG2 ISRE cis-reporter (Attagene), mRNA transcription readout; actives raise or lower the signal. The method, boiled down: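 Signal reflects induction or loss of ISRE-linked reporter mRNA in transiently transfected HepG2 cells after a 24 h treatment, detected by fluorescent RT-PCR fragments on capillary electrophoresis and normalised to DMSO.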

The nature of assay [15]: ATG_M_32_CIS: Attagene CIS-FACTORIAL HepG2 Assay for M32 Transcription Factor (Internal Marker) (AID 2282949).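 Also: background control marker of the multiplexed CIS panel rather than a real target.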 The following applies: HepG2 Attagene cis-factorial M32 reporter, mRNA; actives raise or lower the signal. The method in brief: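 HepG2 human liver cells transiently transfected with cis-promoter-driven multiple reporter transcription units, dosed 24 h. Reporter mRNA quantified by RT-PCR, FAM-labelled primer extension, HpaI digest and capillary electrophoresis; bidirectional fit versus DMSO baseline.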

Assay [16] can be described thus: ATG_M_06_CIS: Attagene CIS-FACTORIAL HepG2 Assay for M06 Transcription Factor (Internal Marker) (AID 2282950). Conditions: HepG2 Attagene CIS-FACTORIAL M06 internal marker reporter; actives raise or lower the signal. The method, boiled down: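 Serves as a background control readout. Transfected HepG2 exposed to compounds for 24 h, then reporter transcripts quantified by fluorescent RT-PCR and capillary electrophoresis. Both directions fitted against DMSO baseline.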

The target in assay [17] is Hypoxia-inducible factor 1-alpha (Homo sapiens) (UniProt Q16665). Nature of the assay: ATG_HIF1a_CIS: Attagene CIS-FACTORIAL HepG2 Assay for human Hypoxia Inducible Factor 1 (HIF1A) (AID 2282951). The following applies: HepG2 Attagene cis-factorial HIF1a reporter transcription; actives raise or lower the signal. The method, boiled down: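 Fluorescence intensity of capillary-separated, 6-FAM-labelled reporter amplicons gives mRNA induction in HepG2 cells carrying transfected cis-promoter reporter units; cells exposed 24 h, responses fitted up or down from DMSO.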

Assay [18] concerns the target Hepatocyte nuclear factor 6 (Homo sapiens) (UniProt Q9UBC0). Description: ATG_HNF6_CIS: Attagene CIS-FACTORIAL HepG2 Assay for human Hepatocyte Nuclear Factor 6 (HNF6) (AID 2282952). Conditions: HepG2 Attagene cis-factorial HNF6 reporter transcription; actives raise or lower the signal. The method in brief: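 Endogenous factor activity read in transiently transfected HepG2 via promoter-regulated reporter transcripts. RNA harvested 24 h post-dosing, reverse-transcribed, PCR-amplified, FAM-labelled, HpaI-digested and resolved by capillary electrophoresis; fitted in both directions against DMSO.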

Assay [19] addresses Heat shock factor protein 1 (Homo sapiens) (UniProt Q00613). Description: ATG_HSE_CIS: Attagene CIS-FACTORIAL HepG2 Assay for human Heat Shock Transcription Factor 1 (HSE) (AID 2282953). Conditions: HepG2 HSE cis-reporter, Attagene RNA transcription; actives raise or lower the signal. The method in brief: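 Endogenous transcription factor activity in transiently transfected HepG2, read as reporter mRNA by RT-PCR with fluorescent capillary electrophoresis after 24 h. Gain or loss of signal fitted versus DMSO baseline.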

A short description of assay [20]: ATG_MRE_CIS: Attagene CIS-FACTORIAL HepG2 Assay for human Metal Responsive Element (MRE) (AID 2282954). The following applies: HepG2 MRE cis-reporter transcription, Attagene multiplex; actives raise or lower the signal. The method in brief:
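Cells were transfected with cis-promoter reporter transcription units, then dosed for 24 h. RNA was reverse-transcribed, amplified, fluorescently labelled and resolved by capillary electrophoresis, and activity was fitted in both directions relative to DMSO.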

Chain of Hypoxia-inducible factor 1-alpha (Homo sapiens) (Q16665 whole entry, looked up): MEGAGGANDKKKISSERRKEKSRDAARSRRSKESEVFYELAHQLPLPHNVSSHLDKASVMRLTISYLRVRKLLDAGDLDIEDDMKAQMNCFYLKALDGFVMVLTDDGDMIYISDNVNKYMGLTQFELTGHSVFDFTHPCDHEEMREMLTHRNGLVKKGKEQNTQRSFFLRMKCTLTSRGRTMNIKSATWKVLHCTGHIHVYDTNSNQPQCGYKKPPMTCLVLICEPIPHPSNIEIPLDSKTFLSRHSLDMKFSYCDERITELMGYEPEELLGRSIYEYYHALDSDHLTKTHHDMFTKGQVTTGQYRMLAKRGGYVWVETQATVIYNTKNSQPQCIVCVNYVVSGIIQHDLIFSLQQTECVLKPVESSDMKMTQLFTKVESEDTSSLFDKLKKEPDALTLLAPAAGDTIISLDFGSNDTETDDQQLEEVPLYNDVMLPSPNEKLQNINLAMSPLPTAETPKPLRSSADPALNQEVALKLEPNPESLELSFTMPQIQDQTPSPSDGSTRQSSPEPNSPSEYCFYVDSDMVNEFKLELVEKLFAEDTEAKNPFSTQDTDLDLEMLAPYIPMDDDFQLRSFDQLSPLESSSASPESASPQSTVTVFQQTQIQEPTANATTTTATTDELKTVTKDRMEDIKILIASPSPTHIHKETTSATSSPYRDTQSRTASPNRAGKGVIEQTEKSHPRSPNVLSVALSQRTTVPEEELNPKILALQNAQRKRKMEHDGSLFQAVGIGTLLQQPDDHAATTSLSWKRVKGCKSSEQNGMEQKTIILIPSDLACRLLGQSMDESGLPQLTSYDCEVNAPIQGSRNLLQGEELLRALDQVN
Chain of Transcription factor E2F1 (Homo sapiens) (Q01094 whole entry, looked up): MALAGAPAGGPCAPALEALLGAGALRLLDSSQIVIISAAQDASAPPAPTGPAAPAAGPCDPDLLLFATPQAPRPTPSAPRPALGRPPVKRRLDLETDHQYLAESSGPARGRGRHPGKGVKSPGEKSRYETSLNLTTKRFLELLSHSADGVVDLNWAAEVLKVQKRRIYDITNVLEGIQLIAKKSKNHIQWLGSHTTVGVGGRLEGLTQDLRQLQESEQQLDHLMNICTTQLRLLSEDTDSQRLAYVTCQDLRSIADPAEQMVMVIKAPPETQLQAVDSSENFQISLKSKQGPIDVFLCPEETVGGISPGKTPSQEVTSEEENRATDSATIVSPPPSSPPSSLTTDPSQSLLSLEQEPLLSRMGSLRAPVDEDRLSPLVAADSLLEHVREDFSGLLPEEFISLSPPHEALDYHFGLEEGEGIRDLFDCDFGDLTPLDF
Chain of Hepatocyte nuclear factor 6 (Homo sapiens) (Q9UBC0 whole entry, looked up): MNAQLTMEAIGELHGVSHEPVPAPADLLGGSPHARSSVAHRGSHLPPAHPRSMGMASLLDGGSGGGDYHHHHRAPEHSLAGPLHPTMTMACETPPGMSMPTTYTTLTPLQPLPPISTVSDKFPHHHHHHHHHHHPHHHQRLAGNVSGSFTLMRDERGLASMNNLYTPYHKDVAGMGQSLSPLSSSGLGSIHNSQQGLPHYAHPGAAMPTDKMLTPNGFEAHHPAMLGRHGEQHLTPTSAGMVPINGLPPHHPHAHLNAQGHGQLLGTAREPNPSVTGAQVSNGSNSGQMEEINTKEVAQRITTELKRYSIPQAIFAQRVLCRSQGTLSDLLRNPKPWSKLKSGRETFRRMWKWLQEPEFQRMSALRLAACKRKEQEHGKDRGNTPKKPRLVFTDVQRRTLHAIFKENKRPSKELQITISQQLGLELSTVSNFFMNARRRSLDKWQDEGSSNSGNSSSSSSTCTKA
Chain of Hepatocyte nuclear factor 3-beta (Homo sapiens) (Q9Y261 whole entry, looked up): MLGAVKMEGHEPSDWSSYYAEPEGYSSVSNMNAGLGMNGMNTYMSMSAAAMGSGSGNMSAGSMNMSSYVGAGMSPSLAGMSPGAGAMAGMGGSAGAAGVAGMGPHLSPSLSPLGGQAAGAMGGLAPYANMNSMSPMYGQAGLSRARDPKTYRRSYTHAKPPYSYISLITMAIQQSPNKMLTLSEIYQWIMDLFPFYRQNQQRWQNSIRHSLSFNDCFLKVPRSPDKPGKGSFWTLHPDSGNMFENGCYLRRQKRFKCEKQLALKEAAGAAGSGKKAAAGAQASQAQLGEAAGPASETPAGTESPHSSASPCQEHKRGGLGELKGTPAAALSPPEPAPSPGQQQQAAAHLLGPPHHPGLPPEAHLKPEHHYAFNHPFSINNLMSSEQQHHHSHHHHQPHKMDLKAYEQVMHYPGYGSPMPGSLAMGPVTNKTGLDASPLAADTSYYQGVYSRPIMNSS
Chain of Heat shock factor protein 1 (Homo sapiens) (Q00613 whole entry, looked up): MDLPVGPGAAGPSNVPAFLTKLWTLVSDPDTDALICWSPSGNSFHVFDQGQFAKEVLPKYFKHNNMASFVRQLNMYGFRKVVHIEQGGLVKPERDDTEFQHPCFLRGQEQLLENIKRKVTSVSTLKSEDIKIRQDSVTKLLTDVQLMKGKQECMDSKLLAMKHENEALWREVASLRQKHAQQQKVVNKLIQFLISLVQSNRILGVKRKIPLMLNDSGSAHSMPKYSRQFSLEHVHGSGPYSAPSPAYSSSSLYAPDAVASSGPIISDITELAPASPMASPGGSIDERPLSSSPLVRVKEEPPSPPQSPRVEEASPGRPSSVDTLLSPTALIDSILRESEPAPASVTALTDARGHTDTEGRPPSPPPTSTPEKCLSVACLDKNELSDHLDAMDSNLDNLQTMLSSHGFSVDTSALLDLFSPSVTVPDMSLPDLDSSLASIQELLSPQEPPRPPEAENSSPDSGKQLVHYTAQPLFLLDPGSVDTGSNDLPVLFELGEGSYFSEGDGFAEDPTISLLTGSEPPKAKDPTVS
Chain of Bile acid receptor (Homo sapiens) (Q96RI1 whole entry, looked up): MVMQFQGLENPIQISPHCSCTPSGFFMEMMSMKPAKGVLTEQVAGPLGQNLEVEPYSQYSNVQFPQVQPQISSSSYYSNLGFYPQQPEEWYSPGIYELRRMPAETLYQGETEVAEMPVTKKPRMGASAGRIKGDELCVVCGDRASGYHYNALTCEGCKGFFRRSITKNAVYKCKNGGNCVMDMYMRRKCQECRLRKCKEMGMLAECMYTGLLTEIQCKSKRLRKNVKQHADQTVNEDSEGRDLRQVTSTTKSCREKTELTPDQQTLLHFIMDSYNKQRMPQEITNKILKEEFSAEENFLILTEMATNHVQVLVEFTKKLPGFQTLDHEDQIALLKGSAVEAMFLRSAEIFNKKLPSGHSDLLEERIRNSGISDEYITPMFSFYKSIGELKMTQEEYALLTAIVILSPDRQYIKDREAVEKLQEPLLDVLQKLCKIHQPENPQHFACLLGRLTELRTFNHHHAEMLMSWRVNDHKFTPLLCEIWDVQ

Consider `CC(C)C1(C)N=C(c2ncccc2C(=O)O)NC1=O` (centres undefined), for which the call in assay [1], in assay [2], in assay [3], in assay [4], in assay [5] and in assay [6] was inactive. Besides, the compound was called inactive in [7], in [8], in [9], in [10], in assay [11] and in [12]. Further, the call in [13], in assay [14], in assay [15], in assay [16], in [17] and in [18] was inactive. In addition, the outcome in assay [19] and in assay [20] was inactive.

As for `COc1cc(Cl)c(OC)cc1Cl`, the call in assay [1], in assay [2], in assay [3], in assay [4], in assay [5] and in [6] was inactive. Moreover, the result in [7], in assay [8], in assay [9], in assay [10], in assay [11] and in assay [13] was inactive. Moreover, the outcome in assay [14], in [15], in assay [16], in assay [17], in assay [18] and in assay [19] was inactive. For the same compound, in assay [20], the outcome was inactive.

One may read the AC50 as the midpoint of the concentration-response curve, whichever way the signal moves. For the compound `CCCCC(O)(Cn1cncn1)c1ccc(Cl)cc1Cl` (centres undefined), the result in assay [1], in assay [3], in [5], in assay [7], in [8] and in assay [9] was inactive. In addition, the compound was classed as inactive in assay [10], in assay [11], in assay [13], in [14], in assay [15] and in [16]. In [17], the compound was classed as inactive. For the same compound, the AC50 was 50 µM (active) in [2]; 50 µM (active) in assay [4]; 12.6 µM (active) in assay [6]; 91.3 µM (active) in assay [12]; 88.4 µM (active) in assay [18]; 76.2 µM (active) in [19]. Besides, in [20], the AC50 was 61.5 µM (active).
